# Measured values taken from PubChem BioAssay.
# Calls of active or inactive are those of the source.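 Rule for the calls, unless noted: active = visually confirmed hit in the image check and inhibition above 20%; inconclusive = visually confirmed hit but inhibition not above 20%; inactive = no visual hit in the image check.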
# What was measured:
# [1] = inhibitors of TNFa-induced NFkB p65 translocation, primary screen, imaging, HUVEC, MLSMR starter and 10KST1 sets (AID 438;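 active = inhibition above 20% together with a positive visual image hit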;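 note: compound added about 3h40 before a 20 min TNFalpha stimulation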;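 for inhibition: signal is the nuclear over cytoplasmic p65 intensity ratio per well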); settings: HUVEC TNFa-induced p65 nuclear translocation; cell count: measured here: nuclei count (cytotoxicity indicator), at 2.08 µM; inhibition: at 2 µM, stronger effect = higher value, 0% TNFa-plus-vehicle, 100% no-TNFa wells
# [2] = reduction of polyQ htt aggregates in cells – imaging, exon1htt(103Q)mCFP cells, high-content imaging, primary screen (AID 483;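 active = visual image review flags a hit and inhibition of aggregation exceeds 20%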;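 note: compound exposure lasted 3 days before fixation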;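 for nuclei count: percent of the per-plate median nuclei count of sample wells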); settings: exon1htt(103Q)mCFP cell line, aggregate imaging, at 2 µM; inhibition of aggregation: stronger effect = higher value; nuclei count: measured here: cell count, toxicity
# [3] = endothelial E-selectin expression blockers – imaging, HUVEC, immunofluorescence, MLSMR starter and 10KST1 sets, primary screen (AID 487); settings: HUVEC TNFalpha-induced E-selectin immunofluorescence imaging, at 2 µM; inhibition: stronger effect = higher value; nuclei count: measured here: cell number, toxicity;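 for inhibition: signal is fraction of cell area covered by stained E-selectin grains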;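 for nuclei count: 100% = median nuclei count of all wells on the same plate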
# [4] = molecular target: Voltage-gated potassium channel subunit beta-2 (Rattus norvegicus) (UniProt P62483); assay: inhibitors of rat Kvbeta2 reductase activity – biochemical, NADPH fluorescence, primary screen (AID 622;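 active = fluorescence slope higher than the sample average by over 3 SD, cut at about -0.22 in these data, passing the limit was not always enough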;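 note: slope of raw intensity against log time taken from 70 to 1610 s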); settings: recombinant KvBeta, 4-cyanobenzaldehyde reduction, at 10 µM, stronger effect = higher value
# Sequence of Voltage-gated potassium channel subunit beta-2 (Rattus norvegicus) (P62483 whole entry, looked up): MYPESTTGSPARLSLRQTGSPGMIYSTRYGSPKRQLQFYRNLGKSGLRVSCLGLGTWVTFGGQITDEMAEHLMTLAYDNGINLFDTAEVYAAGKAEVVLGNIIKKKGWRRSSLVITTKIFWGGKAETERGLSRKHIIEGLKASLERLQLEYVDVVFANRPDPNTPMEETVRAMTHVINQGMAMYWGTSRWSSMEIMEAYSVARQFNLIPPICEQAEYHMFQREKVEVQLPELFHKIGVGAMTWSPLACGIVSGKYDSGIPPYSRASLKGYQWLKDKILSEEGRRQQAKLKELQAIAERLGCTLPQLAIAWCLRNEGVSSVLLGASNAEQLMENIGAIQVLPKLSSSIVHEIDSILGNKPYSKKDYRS
# [5] = molecular target: Voltage-gated potassium channel subunit beta-2 (Rattus norvegicus) (UniProt P62483); assay: enhancers of rat Kvbeta2 NADPH turnover – biochemical, NADPH fluorescence, primary screen (AID 623;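 active = NADPH fluorescence slope more negative than the mean of all samples by about 3 SD, 99.7% confidence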;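 note: fluorescence intensity change per second fitted from 20 to 320 s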); settings: Recombinant KvBeta, NADPH fluorescence decrease slope, 10 min; at 10 µM; stronger effect = lower value
# [6] = molecular target: Alpha-2C adrenergic receptor (Homo sapiens) (UniProt P18825); assay: compounds altering alpha2C-coupled GIRK flux – cell-based, HEK293 alpha2C/GIRK1/2, thallium flux, primary screen (AID 624;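 active = fluorescence slope after compound addition differing from the mean of all screened samples at 99.7% confidence, in either direction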;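 note: slope of fluorescence ratio to pre-addition baseline per second over 15 to 24 s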); settings: thallium flux BTC fluorescence, at 10 µM, actives lie on both sides
# Sequence of Alpha-2C adrenergic receptor (Homo sapiens) (P18825 whole entry, looked up): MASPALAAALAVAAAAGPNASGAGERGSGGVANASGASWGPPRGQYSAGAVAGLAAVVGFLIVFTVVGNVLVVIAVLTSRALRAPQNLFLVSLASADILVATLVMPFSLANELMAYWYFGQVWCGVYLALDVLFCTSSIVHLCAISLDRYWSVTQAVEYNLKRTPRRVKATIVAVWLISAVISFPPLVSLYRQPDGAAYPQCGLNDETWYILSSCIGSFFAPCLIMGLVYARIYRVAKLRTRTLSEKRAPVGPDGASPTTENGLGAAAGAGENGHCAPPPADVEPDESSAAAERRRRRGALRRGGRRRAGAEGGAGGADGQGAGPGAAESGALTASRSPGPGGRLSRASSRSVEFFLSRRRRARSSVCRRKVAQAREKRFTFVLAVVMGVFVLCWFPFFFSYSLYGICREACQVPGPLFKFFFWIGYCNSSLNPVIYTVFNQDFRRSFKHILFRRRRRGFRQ
# [7] = blockers of RIG-like receptor reporter activation – cell-based, Sendai virus stimulus, luciferase, 10K MLSCN set, TLR/RLR signaling modifier project, primary screen (AID 602276;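 active = inhibition at or above 50% at 10 µM; inactive = inhibition below 50%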;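 note: firefly luciferase from ISG56 promoter only with Renilla not read in this screen; 0% = Sendai virus plus DMSO and 100% = medium plus DMSO without virus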); settings: HEK293 RL24 IRF3 luciferase reporter, at 10 µM, stronger effect = higher value
# [8] = TLR3 IRF3 reporter activation blockers – cell-based, poly I:C stimulus, luciferase, 10K MLSCN set, primary screen (AID 602277;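 active = inhibition of the reporter signal at or above 50%; inactive = inhibition below 50%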); settings: HEK293-TLR3 RL24 IRF3 luciferase reporter, at 10 µM, stronger effect = higher value
Structure (SMILES),cell count [1],inhibition [1],inhibition of aggregation [2],nuclei count [2] [%],inhibition [3],nuclei count [3] [%],fluorescence slope [4],NADPH fluorescence slope [5],slope [6],inhibition [7],inhibition [8]
O=C(c1cc(S(=O)(=O)N2CCOCC2)ccc1F)N1CCCc2ccccc21,555,-26.9% (inactive),-9.6% (inactive),102,-44.9% (inactive),140,-0.382 (inactive),-4.2e-05 (inactive),0.00518 (inactive),12.6% (inactive),27.4% (inactive)
Cc1ccc(S(=O)(=O)N2CCC(C(=O)NCCN3CCCCCC3)CC2)cc1,768,-9.5% (inactive),-2.1% (inactive),102,-87.4% (inactive),110,-0.456 (inactive),-6.3e-05 (inactive),0.00469 (inactive),11.2% (inactive),32.9% (inactive)
CN(C)c1ccc2c(c1)OC(N)=C(C#N)C2c1cccc(F)c1 (stereo unspecified),404,11.5% (inactive),-56.1% (inactive),3,-8.8% (inactive),103,-0.515 (inactive),1.1e-05 (inactive),0.0134 (active),36.6% (inactive),82.9% (active)
Cc1cccc(C)c1OCc1nnc(SCC(=O)Nc2ccccc2F)o1,592,-12% (inactive),21.8% (inactive),67.2,4% (inactive),109,-0.558 (inactive),-3e-05 (inactive),0.00659 (inactive),16.4% (inactive),25.4% (inactive)
Cc1nn(-c2ccccc2)c2sc(C(=O)N3CCOCC3)cc12,536,-4.4% (inactive),-1.9% (inactive),115,-11.9% (inactive),118,-0.398 (inactive),1.4e-05 (inactive),0.00676 (inactive),-21.4% (inactive),-21.6% (inactive)
Cc1ccc(C(C)n2cc(C(=O)NCCN3CCN(C)CC3)nn2)cc1 (stereo unspecified),429,12.1% (inactive),-6.7% (inactive),117,-7.3% (inactive),119,-0.575 (inactive),-1.3e-05 (inactive),0.00588 (inactive),3.51% (inactive),7.62% (inactive)
CS(=O)(=O)N1CCCC(C(=O)N2CCOCC2)C1 (stereo unspecified),683,1.2% (inactive),9.8% (inactive),92,-142% (inactive),116,-0.566 (inactive),6.2e-06 (inactive),0.00664 (inactive),11.5% (inactive),3.97% (inactive)
COc1ccc(N=c2scc(-c3ccc(S(=O)(=O)N4CCOCC4)cc3)n2CCCO)cc1,974,-6.1% (inactive),23% (inactive),99.9,-218% (inactive),136,-0.319 (inactive),-2.9e-05 (inactive),0.00558 (inactive),41.4% (inactive),-19.4% (inactive)
CSc1nc2ccc(Nc3nc(N4CCOCC4)nc(N4CCOCC4)n3)cc2s1,391,4.9% (inactive),6.4% (inactive),106,17.6% (inactive),110,-0.354 (inactive),-2.2e-05 (inactive),0.00663 (inactive),-24.9% (inactive),-49.5% (inactive)
Cc1onc(-c2c(Cl)cccc2Cl)c1C(=O)N1CCc2ccccc21,696,-5.8% (inactive),-0.7% (inactive),93.6,-30.8% (inactive),92.5,-0.47 (inactive),-3.1e-05 (inactive),0.00899 (inactive),23.7% (inactive),23.2% (inactive)
CCN(CC)Cc1c(C(=O)OC)nnn1-c1nonc1N,476,-0.2% (inactive),13.9% (inactive),99.5,-18.2% (inactive),107,-0.504 (inactive),-0.000189 (inactive),0.00521 (inactive),4.14% (inactive),14.8% (inactive)
O=C(Cn1nnc2ccccc2c1=O)NC1CCCc2ccccc21 (stereo unspecified),485,-2.9% (inactive),-0.1% (inactive),108,10.6% (inactive),92.5,-0.486 (inactive),-1.6e-05 (inactive),0.00524 (inactive),17% (inactive),25% (inactive)
N#CCCn1ccc(NC(=O)c2ccc(Cl)cc2)n1,444,-6.3% (inactive),13.4% (inactive),100,-23% (inactive),131,-0.477 (inactive),-6.3e-05 (inactive),0.00607 (inactive),-18.1% (inactive),-11.6% (inactive)
O=C(OCCCCN1C(=O)c2ccccc2C1=O)c1n[nH]c2ccccc12,698,8.6% (inactive),12.4% (inactive),97,-164% (inactive),155,-0.543 (inactive),-5.2e-05 (inactive),0.00475 (inactive),9.32% (inactive),-4.95% (inactive)
CC1=C(C(=O)OC2CCCC2)C(c2ccc(C)o2)C2=C(CC(c3cccs3)CC2=O)N1 (stereo unspecified),346,3.5% (inactive),-7.2% (inactive),81.1,-10.5% (inactive),99,-0.459 (inactive),-5.5e-05 (inactive),0.00301 (inactive),-5.28% (inactive),16.8% (inactive)
COc1ccccc1N1CCN(c2cc(=O)n(Cc3ccc(F)cc3)c(=O)[nH]2)CC1,503,-2.8% (inactive),2% (inactive),44,11.7% (inactive),106,-0.569 (inactive),-3.7e-05 (inactive),0.00657 (inactive),17.1% (inactive),29.3% (inactive)
Cc1cc(-n2c(C)cc(C(=O)CSc3nc4ccccc4c(=O)n3Cc3ccco3)c2C)no1,288,-8.6% (inactive),8.4% (inactive),95,-104% (inactive),96.6,-0.441 (inactive),-2e-05 (inactive),0.00698 (inactive),8.08% (inactive),-48.8% (inactive)
CN(Cc1ccccc1)Cc1nc2c(c(=O)n(C)c(=O)n2C)n1Cc1ccc(Cl)cc1,346,-7.7% (inactive),22.2% (inactive),72.4,-32.1% (inactive),161,-0.612 (inactive),-1.8e-05 (inactive),0.00317 (inactive),-1.93% (inactive),2.58% (inactive)
Cc1ccc(NC(=O)C2CC=CCC2C(=O)N2CCCCC2)cc1 (stereo unspecified),636,-23.5% (inactive),-67% (inactive),66.9,-9.5% (inactive),94.3,-0.499 (inactive),-2.1e-05 (inactive),0.00665 (inactive),-0.377% (inactive),26.9% (inactive)
O=S(=O)(NCC1CCCO1)c1ccc2c(c1)OCCO2 (stereo unspecified),311,-5.5% (inactive),-1% (inactive),122,-67.1% (inactive),120,-0.469 (inactive),-9.9e-06 (inactive),0.00518 (inactive),6.84% (inactive),7.25% (inactive)
O=C(O)CN1C(=O)CNC1=O,249,8.5% (inactive),-1.9% (inactive),60.7,-66.2% (inactive),119,-0.519 (inactive),9.8e-06 (inactive),0.00529 (inactive),3.07% (inactive),24% (inactive)
CN(C)CC(C(=O)c1ccccc1)c1ccccc1 (stereo unspecified),460,2.4% (inactive),-28% (inactive),13.4,20.2% (inactive),113,-0.251 (inactive),-1.2e-05 (inactive),0.0054 (inactive),11% (inactive),82.3% (active)
CC(=O)Nc1ccc(OC(=O)c2cccs2)cc1,716,10.2% (inactive),-5% (inactive),107,27.9% (inactive),94.2,-0.473 (inactive),5.9e-06 (inactive),0.00674 (inactive),8.66% (inactive),20% (inactive)
CCCCC(=O)NCCc1ccc(S(N)(=O)=O)cc1,555,10.7% (inactive),1.1% (inactive),101,-35% (inactive),88.9,-0.412 (inactive),-5.1e-05 (inactive),0.0057 (inactive),3.38% (inactive),10.4% (inactive)
C=CCn1c(-c2ccccc2)c[nH]c1=S,544,-9.5% (inactive),-9.3% (inactive),112,8.5% (inactive),101,-0.61 (inactive),-4.2e-05 (inactive),0.00665 (inactive),-33.4% (inactive),-112% (inactive)
Cc1cc2nc(-c3ccco3)cc(C(F)(F)F)n2n1,903,3.5% (inactive),-18.7% (inactive),104,-56.6% (inactive),121,-0.578 (inactive),-1.8e-05 (inactive),0.00736 (inactive),10.1% (inactive),18.3% (inactive)
